One assay concerns HCC1937. Description: relative cell viability, compound alone, vs DMSO (fraction of DMSO control); higher = less growth inhibition. The following applies: 72 h.
For a further assay, the system named is MDA-MB-231. The assay is described as above. The following applies: 72 h.

Each structure is given as a SMILES string. Counter-ions that a name gives are not always drawn.
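Note: viability read out with the CCK-8 kit in 96-well plates, screening a set of 303 compounds acting on lipid metabolism targets.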

For the compound `CN1CC(O)C2=C/C(=N/NC(N)=O)C(=O)C=C21` (centres undefined) [Carbazochrome], the relative cell viability amounted to 0.793 in the assay on HCC1937 and 0.871 with MDA-MB-231.
On the same counts, the results for `Cc1c(C)c2c(c(C)c1O)CCC(C)(COc1ccc(CC3SC(=O)NC3=O)cc1)O2` (centres undefined) [Troglitazone] are 0.718 and 0.984.
In the same order, the values of `COc1ccc(Nc2ccn(-c3ccccc3)n2)cc1` are 0.868 and 1.
In the same order, the values of `CC(C)n1c(/C=C/C(O)CC(O)CC(=O)O)c(-c2ccc(F)cc2)c2ccccc21` (centres undefined) [Fluvastatin sodium salt] are 0.924 and 0.863.
On to `COc1ccc(/C=C/c2cc(O)cc(O[C@@H]3O[C@H](CO)[C@@H](O)[C@H](O)[C@H]3O)c2)cc1` [Deoxyrhapontin], for which the relative cell viability was determined as 0.932 in the assay with HCC1937 and 0.995 with MDA-MB-231.
On the same counts, the results for `CC(O)(CC(=O)O)CC(=O)O` [Meglutol] are 0.748 and 0.891.
Regarding `CCC(C)(Oc1ccc(C2(c3ccc(OC(C)(CC)C(=O)O)cc3)CCCCC2)cc1)C(=O)O` (centres undefined) [Clinofibrate], the relative cell viability was determined as 0.901 in the assay with HCC1937 and 0.846 with MDA-MB-231.
Regarding `O=C(CC(C(=O)O)c1c[nH]c2ccccc12)c1ccc(F)cc1F` (centres undefined) [Mitochonic acid 5], the relative cell viability in the assay with HCC1937 worked out at 1.26; in the assay with MDA-MB-231 it was 1.19.
Consider `CCC1C(O)C2C3CCC(C(C)CCO)C3(C)CCC2C2(C)CCC(O)CC12` (centres undefined), for which the relative cell viability is 0.848 in the assay with HCC1937 and 0.916 in the assay with MDA-MB-231.
Take `O=C(NNc1ccccc1)c1ccncc1` [PluriSln 1]: the relative cell viability with HCC1937 was determined as 0.925; in the assay with MDA-MB-231, 0.814.
On the same counts, the results for `C[C@H](CCOc1cccc(CC(=O)O)c1)N(Cc1cccc(C(F)(F)F)c1Cl)CC(c1ccccc1)c1ccccc1` [RGX-104 free Acid] are 0.613 and 0.863.
Consider `COc1cccc(CNc2ccc(S(=O)(=O)Nc3nc4ccccc4s3)cc2)c1O`, for which the results for the relative cell viability in the assay on HCC1937 and in the assay on MDA-MB-231 were 1.01 and 0.975, respectively.
In the same order, the values of `O=C(NN1CCCCC1)c1nn(-c2ccc(Cl)cc2Cl)c(-c2ccc(C#Cc3ccc(C(F)(F)F)cc3)s2)c1CNS(=O)(=O)N1CCCC1` are 1.01 and 0.893.
Turning to `O=C(O)CCn1c2c(c3ccccc31)C[C@H](NS(=O)(=O)c1ccc(F)cc1)CC2` [Ramatroban], the relative cell viability in the assay on HCC1937 turned out to be 0.711; with MDA-MB-231 it was 0.841.
On the same counts, the results for `COc1ccc(-n2c(SCCCN3C(=O)c4cccc5cccc(c45)C3=O)nnc2-c2ccncc2)cc1` are 0.661 and 0.877.
On the same counts, the results for `CCOC(=O)c1c(NC(=O)CN2CCN(C(=O)c3ccco3)CC2)sc2c1CCC2` are 0.857 and 0.967.
On the same counts, the results for `O=C1c2cccc(O)c2C(=O)c2c(O)cccc21` [Antrapurol] are 0.699 and 0.808.
For `O=C(O)c1ccnc(N2CC(O)(c3ccc(OCc4c(-c5c(Cl)cccc5Cl)noc4C4CC4)cc3Cl)C2)c1` [Cilofexor], the relative cell viability with HCC1937 worked out at 0.661; in the assay on MDA-MB-231, 0.885.
In the same order, the values of `CCCCCC=CC(=O)CCc1ccc(O)c(OC)c1` [6-Shogaol] are 0.937 and 0.978.
`NC(=O)c1cnccn1` [Pyrazinamide]: the relative cell viability in the assay on HCC1937 stood at 0.654; with MDA-MB-231 it was 0.841.
Consider `CC1(C)CC[C@]2(C(=O)O[C@@H]3O[C@H](CO)[C@@H](O)[C@H](O)[C@H]3O)CC[C@]3(C)C(=CC[C@@H]4[C@@]5(C)CC[C@H](O[C@@H]6O[C@H](C(=O)O)[C@@H](O)[C@H](O)[C@H]6O)C(C)(C)[C@@H]5CC[C@]43C)[C@@H]2C1` [Chikusetsusaponin IVa], for which the relative cell viability in the assay with HCC1937 was 1.02; in the assay with MDA-MB-231 it was 0.966.
On the same counts, the results for `CC(C)(Oc1ccc(Cl)cc1)C(=O)O` [Clofibric acid] are 1.24 and 0.825.
On the same counts, the results for `CCOC(=O)N1c2ccc(C(F)(F)F)cc2[C@@H](N(Cc2cc(C(F)(F)F)cc(C(F)(F)F)c2)C(=O)OC)C[C@H]1CC` [Torcetrapib] are 0.745 and 0.781.
On the same counts, the results for `O=C(O)C(O)Cc1ccc(O)c(O)c1` (centres undefined) [Sodium Danshensu] are 0.718 and 0.818.
`O=S(=O)(c1ccccc1)N(CC(F)(F)F)c1ccc(C(O)(C(F)(F)F)C(F)(F)F)cc1`: the relative cell viability in the assay with HCC1937 stood at 0.957; in the assay with MDA-MB-231, 1.23.
In the same order, the values of `NC(N)=NN=Cc1cccc(Cl)c1Cl` [Raphin1] are 0.818 and 0.72.
In the same order, the values of `O=C(O)CC[C@H](O)C(=O)O` [L-2-Hydroxyglutaric acid disodium] are 1.04 and 1.
Take `COc1cc(C(C)=O)ccc1O` [Acetovanillone]: the relative cell viability in the assay with HCC1937 came out at 0.833; in the assay with MDA-MB-231 it was 0.891.
On the same counts, the results for `O=C1c2cc(CO)cc(O)c2C(=O)c2c(O[C@@H]3O[C@H](CO)[C@@H](O)[C@H](O)[C@H]3O)cccc21` [Aloe-emodin-8-O-beta-D-glucopyranoside] are 0.544 and 0.783.
Regarding `O=C(c1c2ccccc2cc2ccccc12)N1CCC(N2CCC[C@@H](C(=O)N3CCOCC3)C2)CC1`, the results for the relative cell viability with HCC1937 and with MDA-MB-231 were 0.763 and 0.836, respectively.
On the same counts, the results for `O=C(O)c1cc(F)c2nc(N3[C@@H]4CC[C@H]3C[C@@H](OCc3c(-c5ccccc5OC(F)(F)F)noc3C3CC3)C4)sc2c1` [Tropifexor] are 1.05 and 0.971.
Turning to `Nc1ccc(O)c(C(=O)O)c1` [Mesalamine], the relative cell viability in the assay with HCC1937 was determined as 1.17; with MDA-MB-231 it was 0.914.

The values above are taken from the supplement of paper PMC9492666.
